Here are results for 66 molecules from PubChem BioAssay AID1347076 (National Center for Advancing Translational Sciences (NCATS), 2019).

In all, about 400,000 compounds went through this assay and about 13,000 (3.2%) were called active. A call without a number means that no potency is given here. Not shown: some 18% with an inconclusive outcome. Calls come from the whole dose curve; as a rule, active = well fitted cell-killing curve with a large enough effect; inconclusive = small, poorly fitted or top-dose-only effect, or effect the other way; inactive = flat fitted curve, though single readings scatter. The full list was thinned out, with actives kept by preference.
Potency is the fitted concentration of half-maximal effect.

The assay can be described thus: qHTS assay for MDR1-selective chemotherapeutics: Primary screen using the drug-selected MDR subline cells KB-V1. Note: nearly all actives have a fitted effect of over 60% in size. As to conditions: KB-V1 MDR cells viability, CellTiter-Glo, 72 h; series mostly up to 46.1 µM. In short, it runs like this:
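Compound-treated KB-V1 multidrug-resistant cells, 72 h, 37 degrees C; viability by CellTiter-Glo. Fitted qHTS curves give the values.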
In general terms: In qHTS, concentration-response curves come from the screen itself.
As for `O=C(Nc1cccc2cccnc12)c1ccc2sc([C@H]3C[C@H](O)[C@@H](CO)O3)nc2c1`, the Potency entry was “inactive”. Regarding `COc1ccc2c(c1)CCCO[C@]21O[C@H](CCO)C[C@H](O)[C@H]1O`, the Potency result was “inactive”.

Consider `c1ccc(C2c3[nH]c4ccccc4c3CCN2Cc2cccn2-c2cccnc2)nc1` (stereo unspecified), for which the Potency result was “inactive”. Regarding `COc1ccc(Cl)cc1NC(=O)CSc1nc2ccccc2c2nc(-c3ccccc3)nn12`, the Potency result is “inactive”. On to `C=CCC[C@H](CCCCC)OC(=O)/C=C/[C@H](O)[C@@H](O)C[C@@H](O)CC=C`, for which the Potency entry was “inactive”.

In the case of `Cc1c(NC(=S)NCc2ccc(F)cc2)cccc1[N+](=O)[O-]`, the Potency result was “inactive”. As for `CCCCOC(=O)/C(C#N)=C/c1ccc(-c2cccc(C(F)(F)F)c2)o1`, the entry is “inactive”; as for `Cc1ccc2[nH]c(=O)c(CN(CC3COCCO3)C(=O)Nc3ccccc3C)cc2c1` (stereo unspecified), “inactive”; as for `CCC(C)CN1C(=O)CN(S(C)(=O)=O)CC1(C)C(=O)Nc1ccc2c(c1)OCCO2` (stereo unspecified), “inactive”. The same measure for `O=C(Nc1cc(S(=O)(=O)N2CCCCC2)ccc1Cl)C1COc2ccccc2O1` (stereo unspecified): 14.6 µM (active).

As to `COc1ccc(CCNc2nc(C)cc(C)n2)cc1OC`, the Potency entry is “inactive”. As for `CCCCn1nnnc1C(c1ccccc1)N1CCN(c2ccccc2OC)CC1` (stereo unspecified), the entry is “inactive”; as for `c1ccc(CNCc2ccc(CNCc3ccccc3)cc2)cc1`, “inactive”.

Consider `O=C(c1ccc(S(=O)(=O)N2CCOCC2)cc1)N1CCN(c2ccccc2)CC1`, for which the Potency was 16.4 µM (active). Turning to `CC(=O)N1CCCc2cc(S(=O)(=O)N3CCCC(C(=O)N4CCN(c5cccc(Cl)c5)CC4)C3)ccc21` (stereo unspecified), the Potency is 16.4 µM (active). The same measure for `CC(C)Oc1cc(F)ccc1-c1cc(C(=O)Nc2ccc(F)cc2)[nH]n1`: “inactive”. For `COc1cccc(NC(=O)C2(C)CCN2C(=O)CCC2CCCC2)c1` (stereo unspecified), the Potency result is “inactive”. The same measure for `COc1ccc(C(=O)NC(=S)NNC(=O)c2c(-c3ccccc3)noc2C)cc1`: 6.51 µM (active); for `O=C(Nc1cc(Br)ccc1F)c1nc[nH]c1C(=O)NCc1ccccc1`: “inactive”; for `O=C(NCCc1cccc(F)c1)C1CC(O)CN1C(=O)Nc1ccccc1` (stereo unspecified): “inactive”. As to `CCS(=O)(=O)N1CCc2cc(C(=O)NCc3ccc(OC)cc3)ccc21`, the Potency result is “inactive”. `O=C1NC(c2cc3c(cc2Cl)OCO3)Oc2ccccc21` (stereo unspecified): the Potency result is “inactive”. `Cc1cc(C)n2ncc(C(=O)N3CCCC3)c2n1`: the Potency entry was “inactive”. The same measure for `Cn1c(=N)n(CC(O)c2cccs2)c2ccccc21` (stereo unspecified): “inactive”; for `Cc1cc2cc3c(N)[nH]nc3nc2cc1C`: 7.31 µM (active); for `CC1CCCN(CC(=O)Nc2cc(Cl)ccc2Oc2ccccc2)C1` (stereo unspecified): “inactive”. For the molecule `CCc1ccc(S(=O)(=O)N/N=C\c2ccc([N+](=O)[O-])o2)cc1`, the Potency entry is “inactive”. As for `CSc1nc(Nc2ccc(F)cc2)cc(-c2ccccc2)n1`, the entry is “inactive”; as for `O=C(Nc1nnc(-c2ccc(Cl)cc2)o1)c1ccccc1Br`, 6.51 µM (active); as for `Cc1ccc(C(=O)NNC(=O)C(C)Oc2ccc3ccccc3c2)o1` (stereo unspecified), “inactive”. Consider `C[C@@H]1CN([C@H](C)CO)S(=O)(=O)c2ccc(C#CC3CCCCC3)cc2O[C@H]1CN(C)C(=O)Cc1ccncc1`, for which the Potency result is “inactive”.

With `Cc1ccc(OCCSc2nc3ccc(NC(=O)COc4ccc(C)cc4)cc3s2)cc1`, the Potency entry was “inactive”.

For the molecule `S=c1[nH]nc(-c2cc(-c3ccccc3)n[nH]2)n1/N=C/c1c2ccccc2cc2ccccc12`, the Potency result is “inactive”.

On to `CS(=O)(=O)N(CC(=O)NCc1ccco1)c1ccc2c(c1)OCO2`, for which the Potency result is “inactive”. With `Cc1ccc(C)c(NC(=O)CSc2nc3c(oc4ccccc43)c(=O)n2-c2ccccc2)c1`, the Potency was 7.31 µM (active). For `CC(=O)Nc1cccc(Nc2ccc(C#N)cc2)c1`, the Potency entry is “inactive”. Take `Cc1ccc(CC(=O)Nc2ccc(S(=O)(=O)N3CCOCC3)cc2)cc1C`: the Potency result was “inactive”. The same measure for `COc1ccc(S(=O)(=O)NC(=O)C2(C)CCN2C(=O)c2ccccc2CCc2ccccc2)cc1` (stereo unspecified): “inactive”. The same measure for `O=C(NNC(=O)c1cc2c(s1)CCCC2)c1ccccc1`: “inactive”. In the case of `CCCCN(CCCNC(=O)c1cc(Nc2ccccc2OC)nc2ccccc12)c1ccccc1`, the Potency result is “inactive”.

Regarding `O=C(CNCCC1=CCCCC1)Nc1ccccc1N1CCCCCC1`, the Potency is 11.6 µM (active). As to `COc1ccc2c(c1)CCc1c(C(=O)N3CCCC3)noc1-2`, the Potency result was “inactive”.

Turning to `COc1ccc(C)cc1S(=O)(=O)N1CCN(S(=O)(=O)c2cc(C(=O)O)ccc2C)CC1`, the Potency entry is “inactive”. As for `O=C(CNS(=O)(=O)c1cccs1)N1CCN(c2ccccc2Cl)CC1`, the entry is “inactive”. As for `CCOC(=O)c1ccc(-c2ccc3ncnc(N(C)Cc4sccc4C)c3c2)o1`, the entry is “inactive”; as for `Cc1cccc(NC(=O)Cn2c(=O)n(Cc3ccccc3)c(=O)c3c(C)c(C)sc32)c1`, 5.17 µM (active); as for `CC(OC(=O)c1cccc(S(=O)(=O)N2CCOCC2)c1)C(=O)NCC1CCCCC1` (stereo unspecified), “inactive”. Consider `O=S(=O)(Nc1ccccn1)c1cccc(S(=O)(=O)c2ccc(Cl)cc2)c1`, for which the Potency entry is “inactive”. As to `CC(=O)Nc1ccc(C=Cc2ccc([N+](=O)[O-])cc2)cc1`, the Potency result was “inactive”. As for `Cc1cccc(N2CCN(c3c(CN4CCCC4)c(=O)oc4ccccc34)CC2)c1C`, the Potency result is “inactive”. As for `COc1ccc(CNS(=O)(=O)c2cc(-c3cc(C)no3)ccc2C(C)C)cc1`, the figure is 13 µM (active); as for `Cc1ccc(Oc2c(C(F)(F)F)oc3c(CN4CCCCC4)c(O)ccc3c2=O)cc1`, “inactive”. With `O=C1c2cccc3cccc(c23)N1CN1CCN(c2ccccn2)CC1`, the Potency was 5.8 µM (active). On to `COc1ccc(S(=O)(=O)Nc2cc3c(C(=O)OC(C)C)c(C)oc3c3ccccc23)cc1`, for which the Potency was 5.17 µM (active). With `CC(C)(O)C1=C[N+](=O)CC=C1`, the Potency result was “inactive”. As to `Cc1cc(S(=O)(=O)NC2CCCC2)ccc1-n1cnnn1`, the Potency result was “inactive”. As for `CCCCc1ccc(S(=O)(=O)NC(=O)C2(C)CCN2C(=O)c2c(C)noc2C)cc1` (stereo unspecified), the Potency result is “inactive”. The same measure for `CCOc1ccc(NC(=O)c2cc3c(=O)n(Cc4cccs4)ccc3nc2C)cc1`: “inactive”. The same measure for `COc1ccccc1N1CCN(c2ncnc3onc(-c4cccc(Cl)c4)c23)CC1`: “inactive”; for `O=C(c1ccc(Cn2cc([N+](=O)[O-])cn2)o1)N1CCCC1`: “inactive”. As to `COc1ccccc1-c1n[nH]nc1C1=CC(=O)CC(C)(C)C1`, the Potency entry was “inactive”.

`COc1ccc(C(C#N)=C2C=CC(=NO)c3ccccc32)cc1`: the Potency is 1.3 µM (active).

On to `Cc1ccc(S(=O)(=O)N2C[C@H]3C(=O)C[C@@H](c4cccc5ccccc45)N(S(=O)(=O)c4ccc(C)cc4)[C@H]3C[C@H]2c2ccc(Cl)cc2)cc1`, for which the Potency entry is “inactive”. As for `c1ccc2c(CSCc3nc4ccccc4[nH]3)cccc2c1`, the figure is 20.6 µM (active); as for `CN(C)c1ccnc2sc3c(=O)n(Cc4ccccc4)cnc3c12`, 8.2 µM (active); as for `O=[N+]([O-])c1ccc(C(S(=O)(=O)Cc2ccccc2)S(=O)(=O)Cc2ccccc2)cc1`, “inactive”.
